Pf growth 48h: P. falciparum growth inhibition at 48 hours (one generation) | P. falciparum luciferase growth in erythrocytes, 48 h | AID 504832 | Potency, µM (series often up to 28.7 µM), without a hit: at the top dose activity change, negative = inhibition, hits mostly inhibitors | 5.9% of 310,000 active; also: potency is read from the fitted curve at half-maximal effect
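First compound was added to culture medium, then infected red cells at 0.1% parasitemia and 2% hematocrit (final). After incubation at 37 C under 5% CO2, luciferase detection reagent was dispensed and light output recorded.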
HCV inhibitor: HCV inhibition | Huh7.5.1 HCVcc-Cre infection, luciferase reporter, 44 h | Potency, µM (series often up to 41.8 µM), inactives show at the top dose activity change, negative = inhibition, hits mostly inhibitors | AID 651820 | 3.4% of 340,000 active; also: potency is read from the fitted curve at half-maximal effect
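Reporter virus HCVcc-Cre (~0.5 moi) infects cells exposed to compound; seeding density 1,000 cells/well with 4 h settling beforehand. Luminescence, 15 sec read, taken 44 h post-infection following a 15 min RT substrate incubation.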
LASV entry inh: Lassa virus entry inhibition. Potency, µM (highest dose often 37.9 µM), inactives show at the top dose activity change, negative = inhibition, most hits filed as inhibitors. AID 540256. Lassa virus pseudotype entry inhibition, cell reporter. 1.2% of 300,000 active; calls by dose curve; tested in HEK293 cells; also: potency is read from the fitted curve at half-maximal effect; nearly all actives have a fitted effect of over 50% in size
HCMV inh: human cytomegalovirus inhibition; HFF cells, HCMV-luciferase reporter, 72 h; stronger effect = lower value; activity change, negative = inhibition, % at 57.5 µM; 4.5% of 410,000 active; in the data active = activity change below about -60%; inconclusive = no clear call, values can overlap the other calls; inactive = above about -39%
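Screen run at 2 compound doses on HFFs infected with reporter HCMV, MOI 1 PFU/cell. Luciferase activity from cell lysates at 72 h post infection gave inhibition relative to buffer-only and Salinomycin wells.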
Pf growth 96h: P. falciparum growth inhibition at 96 hour, primary screen for plastid delayed-death inhibitors; P. falciparum luciferase reporter growth, 96 h; Potency, µM (highest dose often 28.7 µM), for inactives: at the highest dose activity change, negative = inhibition, hits mostly inhibitors; 6.9% of 320,000 active; AID 504834; also: potency is read from the fitted curve at half-maximal effect
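Luminescence readout: decreased luciferase signal marks inhibited growth of reporter-expressing P. falciparum in infected red cells (2% hematocrit, 0.05% parasitemia final), exposed to compound two generations (96 h, 37 C, 5% CO2).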
MARV entry inh: blocks Marburg virus binding to or entry into cells | Potency, µM (series often up to 37.8 µM), inactives show at the highest dose activity change, negative = inhibition, most hits filed as inhibitors | Marburg virus pseudotyped entry inhibition, cell reporter | 1.8% of 300,000 active; calls by dose curve; tested in HEK293 cells; also: potency is read from the fitted curve at half-maximal effect
* = called active by the depositor; i = inactive; ? = inconclusive; / = no result given; [ ] = remark or other dose. The list is not random: actives were taken first. Their share in the collection is about 14%. Unless noted, calls follow the shape of the dose curve; as a rule, active = well fitted inhibition curve with a large enough effect; inconclusive = small, poorly fitted or top-dose-only effect, or another doubt; inactive = no such curve, though single readings can be large or run the other way. % is scaled to controls: 0 for no effect and ±100 for the full control effect.

SMILES | Pf growth 48h | HCV inhibitor | LASV entry inh | HCMV inh | Pf growth 96h | MARV entry inh
CCCC(=O)Nc1nc(C)c(-c2csc(Nc3ccccc3C)n2)s1 | 11.7µM* | -1.9% | / | -14.0 | ? | /
CC[n+]1c(/C=C2\C=C(C)CC(C)(C)C2)sc2ccccc21 | 0.329µM* | 6.31µM* | 9.2µM* | -18.5 | ? | ?
O=C(O)c1ccccc1C(=O)N1CCN(Cc2ccc3c(c2)OCO3)CC1 | 21.3% | 6.3% | / | 6.4 | 27.6% | /
CC(C)=CCCC(C)=CCON=C1C[C@@H](O)[C@@H](O)[C@@H]2[C@H]3C(=O)N(c4cccc(Oc5ccccc5)c4)C(=O)[C@@H]3CC[C@H]12 | / | / | / | / | / | 26.1%[14.2 µM]
CCC(C)Oc1cc(-c2ccnc(Nc3cccc(Cl)c3)n2)ccn1 (stereo not drawn) | ? | 12.1% | / | -86.5* | ? | /
CCN(CC)S(=O)(=O)c1ccc2c(c1)N(CC(=O)N1CCN(c3ccc(OC)cc3)CC1)C(=O)CO2 | / | / | 13.6%[46.1 µM] | -7.3 | / | /
O=C(Nc1ccc(N2CCN(C(=O)c3cccs3)CC2)cc1)c1cccnc1 | ? | -1.9% | -0.7%[46.1 µM] | -30.6 | 2.94µM* | -21.7%[46.1 µM]
Cc1cc(O)c(C(=O)/C=C/c2ccccc2)c(=O)o1 | ? | -25.4% | -12.0% | -92.5* | ? | -21.3%
COc1ccc(CCNC(=S)Nc2ccc(C)cc2C)cc1 | -9.8% | ? | -1.3% | -75.5* | -13.8% | 21.8%
COc1ccc(O)c2c(=O)c3c(OC)cc4c(c3oc12)C1C=COC1O4 (stereo not drawn) | / | / | / | -62.3* | / | /
CC(=O)Oc1ccccc1Cn1c(C)c(C(=O)NCc2cccc(Cl)c2)sc1=O | / | / | / | 8.6 | / | /
Cc1ccccc1NC(=O)Cc1nc(COC(=O)CC(C)c2ccccc2)cs1 (stereo not drawn) | ? | 9.7% | -20.0% | -21.4 | ? | -3.1%
Cc1ccc(NC(=O)c2c(C)oc3ncn(C)c(=O)c23)cc1F | / | / | 10.1%[46.1 µM] | 24.9 | / | /
COc1ccc(C(=O)O/N=C(\N)Cc2ccc(Cl)c(Cl)c2)cc1OC | 4.15µM* | 22.4µM* | ? | 18.0 | 17.1% | ?
CC(=NNC(=S)Nc1ccccc1Cl)c1ccccn1 | / | ? | 0.251µM* | -98.7* | / | ?
COc1ccccc1Nc1nc(NCCO)nc(N)c1[N+](=O)[O-] | ? | -77.5% | -10.1% | 94.2 | ? | ?
Cc1cc(C)c2cc(C#N)c(N3CCCN(C(=S)NCCCN(C)C)CC3)nc2c1 | -44.8% | 11.2µM* | 16.7%[46.1 µM] | 13.1 | 10.4µM* | ?
O=C(O)c1ccc(N/N=C/c2ccc(C(F)(F)F)cc2)cc1 | 58.6% | 31.3% | 1.26µM* | -30.5 | i[5.75 µM] | 1.58µM*
COc1cc(CN(C(=O)c2ccccc2F)C2CCS(=O)(=O)C2)cc(OC)c1OC (stereo not drawn) | / | / | ? | 7.0 | / | 15.0%[46.1 µM]
CCN(CC)S(=O)(=O)c1ccc(=O)n(CC(=O)N2Cc3ccccc3CC2C(N)=O)c1 (stereo not drawn) | -5.4% | -3.7% | 6.9% | -12.5 | -5.2% | -12.9%
CSc1nc2nccc(-c3ccc(Oc4ccccc4)cc3)n2n1 | ? | 11.2µM* | 15.8µM* | -17.3 | / | ?
CCOc1ccc2nc(N3CCC(C(=O)N4CCN(C(=O)c5ccco5)CC4)CC3)sc2c1 | 13.1µM* | ? | -14.3% | / | ? | ?
O=C(NC1CCN(Cc2ccc(F)cc2)CC1)c1ccccc1 | 18.5% | -7.2% | -2.2% | 8.2 | 3.1% | ?
Cc1ccc(N(C)S(=O)(=O)c2cccc(C(=O)OCC(=O)c3c(N)n(C)c(=O)n(C)c3=O)c2)cc1 | / | ? | ? | -26.8 | / | ?
Cc1ccc(Cl)cc1N1CCN(C(=O)c2c(C)oc3ncnc(N4CCOCC4)c23)CC1 | / | / | ? | 7.8 | / | /
SMILES | Pf growth 48h | HCV inhibitor | LASV entry inh | HCMV inh | Pf growth 96h | MARV entry inh
OC(CNC1CCCC1)COc1c(F)cc(Br)cc1F (stereo not drawn) | / | -27.7% | -1.5% | -12.8 | -16.1% | -11.0%
Cc1ccc(-c2onc(C)c2C)cc1S(=O)(=O)N1CCOc2ccc(Cl)cc21 | / | / | -22.2%[46.1 µM] | -62.3* | / | /
CCOC(=O)c1c(C)n(-c2ccccc2)c2ccc(O)cc12 | ? | 10µM* | -18.1% | ? | 5.86µM* | 0.4%[46.1 µM]
O=C(Cn1c(=O)n(-c2ccc(F)c(Cl)c2)c(=O)c2sc3ccccc3c21)NC1CCCCC1 | / | / | -1.1%[46.1 µM] | -24.8 | / | 1.3%[46.1 µM]
CCOc1ccc(C(=O)Nc2cc(S(=O)(=O)Nc3ccccc3Cl)ccc2N2CCOCC2)cc1 | ? | ? | ? | -20.6 | 2.62µM* | ?
Cc1ccc(NC(=S)NCc2ccc(F)cc2)cc1 | / | 5.5% | 4.6% | -6.2 | / | -1.1%[46.1 µM]
O=C1CC2(CCCCC2)Oc2ccccc21 | / | 19.5% | / | -5.8 | / | /
Cc1ccc(CNC(=O)CCc2c(C)nc3c4c(C)cc(C)nc4nn3c2C)cc1 | / | / | 13.5%[46.1 µM] | 1.8 | / | 5.9%[46.1 µM]
COc1ccc(CCNC(=O)C(=O)c2c(C)[nH]c3ccccc23)cc1 | -5.0% | 11.7% | / | -8.0 | ? | /
N#Cc1ccccc1N/C=C/C(=O)c1ccc(Cl)cc1 | / | ? | 12.6µM* | 82.0 | / | ?
COc1cc(CCN)c(OC)cc1C | / | / | / | 59.7 | / | /
CCc1nc(OCC(=O)c2ccccc2)c(C#N)c2c1COC(C)(C)C2 | / | ? | -17.2% | -37.6 | 11.7µM* | -4.1%
CCc1ccc2c(c1)c(=O)c(S(=O)(=O)c1ccc(F)cc1)cn2CC(=O)Nc1ccc(C)cc1C | / | / | ? | 6.0 | / | 8.3%[46.1 µM]
COc1cc(O)c(C(CC(=O)N2CCCC(C)C2)c2cc(OC)c(OC)c(OC)c2)c(OC)c1 (stereo not drawn) | ? | 19.1%[8.37 µM] | / | 13.3 | ? | /
COC(=O)[C@@]1(Sc2ccc(OC)cc2)CC(=O)N(c2ccc(OC(C)C)cc2CO)[C@@H]1c1ccc(OC(C)C)c(OC)c1 | / | / | / | 18.5 | / | /
Cc1cccc2cc(-c3ccccc3)c(-c3ccccc3)c[n+]12 | 1.85µM* | ? | 11.2µM* | -96.5* | 1.31µM* | ?
C/C(=N\Nc1ccccn1)c1cccs1 | 342.2% | 10µM* | / | 114.2 | 263.8% | -12.2%[46.1 µM]
CC(=O)c1cccc(NS(=O)(=O)c2ccc(N/C=C\C(=O)c3ccc(F)cc3)cc2)c1 | ? | 11.2µM* | ? | ? | ? | ?
CC(Oc1ccc(F)cc1)C(=O)NN (stereo not drawn) | -5.3% | 23.8% | 9.0% | 34.2 | 4.0% | ?

Bioassay records (PubChem BioAssay)
